The source made the active and inactive calls. Rule for the calls: active = hit-call score of the fitted dose curve at least 0.9, where 1 is the maximum; inactive = score below 0.9.
Tests used:
[1] = APR_HepG2_CellCycleArrest_24hr: Apredica 24-hour HepG2 Assay for Cell Cycle Arrest (AID 2282905); conditions: imaging, actives raise or lower the signal;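 note: cell cycle arrest scored as ratio of 2N to 4N nuclear DNA content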
In short: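 HepG2, 24 hr dosing, 10-pt 0.39–200 uM in duplicate, 0.5% DMSO. Fixed 3.7% formaldehyde, permeabilized 0.5% Triton X-100, Hoechst 33342 2 ug/mL. Imaged 20x; nuclear DNA content quantified; bidirectional fit vs DMSO.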

[2] = APR_HepG2_NuclearSize_24hr: Apredica 24-hour HepG2 Assay for Nuclear Size (AID 2282907); conditions: high-content imaging, actives raise or lower the signal
In short: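 HepG2, 24 hr dosing, 10-pt 0.39–200 uM, duplicates, 0.5% DMSO final; 3.7% formaldehyde fix, 0.5% Triton X-100; Hoechst 33342 nuclear stain; ArrayScan HCS, Cell Cycle analysis → nuclear size; bidirectional fit vs DMSO.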

[3] = APR_HepG2_CellLoss_24hr: Apredica 24-hour HepG2 Assay for Cell Loss (AID 2282908); conditions: high-content imaging;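 for AC50: fit in both directions so a hit may be cell loss or gain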
In short: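 10-pt dose, 0.39–200 uM, n=2/plate; DMSO 0.5% v/v final as negative control. Fix 3.7% formaldehyde 30 min RT, permeabilize 0.5% Triton X-100, stain Hoechst 33342 2 ug/mL, image 20x. Nuclear count, bidirectional fit vs DMSO.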

[4] = APR_HepG2_MicrotubuleCSK_24hr: Apredica 24-hour HepG2 Assay for Microtubule CSK Stabilty (AID 2282909); conditions: HepG2 microtubule cytoskeleton imaging, actives raise or lower the signal
In short: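 Human liver HepG2, 24 h dosing, 0.39–200 uM ×10 conc, dup, 0.5% DMSO. 3.7% formaldehyde fix, 0.5% Triton perm, anti-alpha-tubulin (1:200)/Cy5 secondary + Hoechst. HCS imaging, 6 fields/well; gain/loss fit vs DMSO.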

[5] = APR_HepG2_MitoticArrest_24hr: Apredica 24-hour HepG2 Assay for Mitotic Arrest (AID 2282910); conditions: high-content imaging, actives raise or lower the signal
In short: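 HepG2 human liver cells were exposed to compounds at 0.39–200 uM (10 concentrations, duplicate) in 0.5% v/v DMSO for 24 hr, then fixed and immunostained for phospho-histone H3 with Hoechst 33342. Mitotic arrest came from HCS fluorescent imaging, fitted bidirectionally against DMSO.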

[6] = APR_HepG2_MitoMembPot_24hr: Apredica 24-hour HepG2 Assay for Mitochondrial Membrane Potential (AID 2282911); conditions: imaging, actives raise or lower the signal
In short: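 Cells are dosed for 24 hr across 0.39 to 200 uM with solvent held at 0.5% DMSO. They are then stained with 250 nM MitoTracker Red CMXRos for 30 min, fixed in 3.7% formaldehyde and imaged.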

[7] = APR_HepG2_MitoMass_24hr: Apredica 24-hour HepG2 Assay for Mitochondrial Mass (AID 2282912); conditions: high-content imaging, actives raise or lower the signal
In short: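 Mitochondrial mass is read as MitoTracker Red fluorescence intensity from automated imaging, with bidirectional curve fitting relative to DMSO. HepG2 cells received compound (0.39–200 uM, 0.5% DMSO final) for 24 hr and were dye-loaded (250 nM, 30 min) before formaldehyde fixation.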

[8] = APR_HepG2_p53Act_24hr: Apredica 24-hour HepG2 Assay for p53 Activation (AID 2282913); conditions: high-content imaging, actives raise or lower the signal;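 note: p53 protein immunofluorescence averaged per cell in HepG2 with Hoechst nuclei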
In short: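 Human HepG2 liver cells; 24 hr cpd treatment, 0.39–200 uM, 0.5% DMSO final. Fixed in 3.7% formaldehyde, permeabilized with 0.5% Triton X-100, stained with anti-p53/Cy5 plus Hoechst 33342. Six images per well at 20x; gain or loss vs DMSO.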

[9] = APR_HepG2_CellCycleArrest_72hr: Apredica 72-hour HepG2 Assay for Cell Cycle Arrest (AID 2282914); conditions: high-content imaging, actives raise or lower the signal
In short: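 Read-out is Hoechst-stained nuclear DNA content measured by automated fluorescence imaging (20x, six images per well), fitted in both directions relative to DMSO. Human HepG2 liver cells received 0.39–200 uM compound for 72 hr at 0.5% v/v DMSO.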

[10] = APR_HepG2_CellLoss_72hr: Apredica 72-hour HepG2 Assay for Cell Loss (AID 2282915); conditions: high-content imaging
In short: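 HepG2 cells were exposed for 72 hr to compounds at 0.39–200 uM (ten concentrations, duplicate) in 0.5% v/v final DMSO. Nuclei were stained with Hoechst 33342 after 3.7% formaldehyde fixation, imaged at 20x, and counted; fits bidirectional versus DMSO.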

[11] = APR_HepG2_P-H2AX_72hr: Apredica 72-hour HepG2 Assay for H2AX Phosphorylation (AID 2282916); conditions: imaging, actives raise or lower the signal;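 note: phospho-histone H2A.x immunostain intensity per cell marking DNA damage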
In short: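 HepG2; cpd 0.39–200 uM ×10 conc, duplicates; 0.5% DMSO; 72 hr. Fix 3.7% formaldehyde 30 min RT, 0.5% Triton X-100 10 min. Anti-phospho-H2A.x 1:200 + Hoechst 2 ug/mL, 60 min RT; ArrayScan imaging.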

[12] = APR_HepG2_MitoMembPot_72hr: Apredica 72-hour HepG2 Assay for Mitochondrial Membrane Potential (AID 2282917); conditions: imaging, actives raise or lower the signal
In short: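 HepG2 cells exposed 72 h to compounds at 0.39–200 uM (0.5% v/v DMSO, duplicates); MitoTracker Red CMXRos 250 nM loaded 30 min before 3.7% formaldehyde fixation, imaged by HCS fluorescence. Bidirectional fit versus DMSO.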

[13] = APR_HepG2_MitoticArrest_72hr: Apredica 72-hour HepG2 Assay for Mitotic Arrest (AID 2282918); conditions: high-content imaging, actives raise or lower the signal
In short: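 Read-out is phospho-histone H3 immunofluorescence with Hoechst nuclear segmentation, imaged at 20x. Human HepG2 liver cells received ten concentrations (0.39–200 uM, final DMSO 0.5% v/v) for 72 hr before fixation. Gain or loss of signal was fitted relative to DMSO.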

[14] = APR_HepG2_MicrotubuleCSK_72hr: Apredica 72-hour HepG2 Assay for Microtubule CSK Stabilty (AID 2282919); conditions: HepG2 microtubule cytoskeleton, high-content imaging, actives raise or lower the signal
In short: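 HepG2 human liver cells were dosed for 72 h at ten concentrations from 0.39 to 200 uM in duplicate (0.5% v/v DMSO final). Fixed, permeabilized cells were immunostained for alpha-tubulin (Cy5) with a Hoechst counterstain and imaged at 20x.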

[15] = APR_HepG2_StressKinase_72hr: Apredica 72-hour HepG2 Assay for Stress Kinase (AID 2282921); conditions: HepG2 stress kinase (phospho-c-Jun) imaging, actives raise or lower the signal
In short: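 Dose 0.39–200 uM (10 pts, duplicate), 0.5% DMSO; 72 h; fix 3.7% formaldehyde 30 min RT; Triton permeabilize; anti-phospho-c-Jun/Cy3 + Hoechst 60 min RT; image 20x; fit gain/loss vs DMSO.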

[16] = APR_HepG2_p53Act_72hr: Apredica 72-hour HepG2 Assay for p53 Activation (AID 2282923); conditions: high-content imaging, actives raise or lower the signal;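 note: average cellular p53 protein immunofluorescence intensity in HepG2 cells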
In short: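 10-pt conc. 0.39–200 uM, duplicate, 0.5% DMSO; 72 hr exposure; 3.7% formaldehyde fix, 0.5% Triton perm; sheep anti-p53/Cy5 + Hoechst; ArrayScan 20x, 6 images/well; gain/loss fit vs DMSO.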

[17] = APR_HepG2_MitoMass_72hr: Apredica 72-hour HepG2 Assay for Mitochondrial Mass (AID 2282924); conditions: high-content imaging, actives raise or lower the signal;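 note: MitoTracker Red CMXRos stain intensity per cell imaged as mitochondrial mass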
In short: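 HepG2 cells were exposed for 72 hr to compounds at 0.39–200 uM (ten concentrations, duplicate, 0.5% v/v DMSO final). Live cells were stained with 250 nM MitoTracker Red CMXRos for 30 min, then fixed in 3.7% formaldehyde and imaged by HCS fluorescence.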

[18] = APR_HepG2_NuclearSize_72hr: Apredica 72-hour HepG2 Assay for Nuclear Size (AID 2282925); conditions: high-content imaging, actives raise or lower the signal
In short: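 HepG2 cells were exposed to compounds at ten concentrations from 0.39 to 200 uM (duplicate, 0.5% DMSO final) for 72 hr. After fixation in 3.7% formaldehyde, nuclei were stained with Hoechst 33342 (2 ug/mL) and imaged at 20x.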

[19] = APR_HepG2_StressKinase_24hr: Apredica 24-hour HepG2 Assay for Stress Kinase (AID 2282922); conditions: HepG2 stress kinase (phospho-c-Jun) imaging, actives raise or lower the signal
In short: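 HepG2 cells exposed 24 hr to compound at 0.39–200 uM (10 concentrations, duplicate), 0.5% v/v DMSO final. Fixed in 3.7% formaldehyde, permeabilized with Triton X-100, immunolabeled for phospho-c-Jun with Hoechst 33342; HCS fluorescence imaging, bidirectional fit versus DMSO.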

[20] = APR_HepG2_P-H2AX_24hr: Apredica 24-hour HepG2 Assay for H2AX Phosphorylation (AID 2282920); conditions: high-content imaging, actives raise or lower the signal
In short: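 HepG2, 24 hr, cpd 0.39–200 uM (10 conc, duplicate), DMSO 0.5% v/v final. Fix 3.7% formaldehyde, Triton X-100 permeabilize, anti-phospho-H2A.x 1:200 + Hoechst 2 ug/mL. Imaged, bidirectional fit vs DMSO.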

Measured: AC50

COC(=O)CCC(=O)OC
inactive: [1] | [2] | [3] | [4] | [5] | [6] | [7] | [8] | [9] | [10] | [11] | [12] | [13] | [14] | [15] | [16] | [17] | [18]

C=CCc1ccc(OC)c(OC)c1
inactive: [1] | [2] | [3] | [4] | [5] | [6] | [7] | [8] | [9] | [10] | [11] | [12] | [13] | [14] | [15] | [16] | [17] | [18]

CCCCCCCCCCCCCCOS(=O)(=O)O
active: [1] 110 µM | [3] 117 µM | [5] 109 µM | [8] 100 µM | [10] 110 µM | [11] 110 µM | [12] 110 µM | [13] 98.5 µM | [16] 111 µM | [17] 121 µM
inactive: [2] | [4] | [6] | [7] | [9] | [14] | [15] | [19] | [18]

C/C=C/C=C/C(=O)O
inactive: [1] | [2] | [3] | [4] | [5] | [6] | [7] | [12] | [14] | [20] | [15] | [19]
active: [9] 71.5 µM | [10] 83.7 µM | [11] 93 µM | [13] 98.2 µM | [17] 47.5 µM

From PubChem BioAssay (EPA / NIEHS)
